Test results: the supplement of paper PMC12024529
Where “and” joins values, the source holds several entries; their conditions need not be identical. Equal entries are not always repeated.

Tested on: HEK293 WT BDD-FVIII-Gluc
Assay: secreted FVIII-Gluc luciferase Z-score vs DMSO control; higher = more FVIII-Gluc secretion
Details: 5 µM
Method: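 Natural plant-compound library (480 compounds, ST catalogue IDs) screened on HEK293 cells stably expressing WT BDD-FVIII-Gaussia luciferase fusion at 5 µM. Secreted Gluc activity in the medium is given as a Z-score relative to DMSO controls.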

Row | Compound | secreted FVIII-Gluc luciferase Z-score
1 | CO[C@H]1/C=C/O[C@@]2(C)Oc3c(C)c(O)c4c(O)c(cc(O)c4c3C2=O)NC(=O)/C(C)=C\C=C\[C@H](C)[C@H](O)[C@@H](C)[C@@H](O)[C@@H](C)[C@H](OC(C)=O)[C@@H]1C | -0.224
2 | O=C1CC(c2ccc(O)cc2)Oc2cc(O)cc(O)c21 (stereo not given) | -0.524
3 | O=C1OC(=O)C2C3CCC(O3)C12 (stereo not given) | -0.862
4 | Cc1c(C(=O)O)c(O)cc2c1C(=O)c1c(O)c([C@H]3O[C@H](CO)[C@@H](O)[C@H](O)[C@H]3O)c(O)c(O)c1C2=O | 0.527 and 0.738
5 | CC[C@@H]1[C@H]2CCCCN3[C@H]2[C@H](C[C@H]3[C@@H]2C[C@H](C)C(=O)O2)[C@@H]2[C@H]1OC(=O)[C@H]2C | -0.0302
6 | CC(=O)[C@@H]1[C@H]2[C@H](C(=O)[C@H]3OC[C@@H]2O3)[C@H]2C=Cc3ccccc3N21 | 0.187
7 | COc1cc([C@@H]2Oc3cc(C4Oc5cc(O)cc(O)c5C(=O)[C@H]4O)ccc3O[C@H]2CO)ccc1O (stereo not given in full) | 0.0424
8 | C[C@H](CCC(=O)O)[C@H]1CC[C@H]2[C@@H]3[C@H](O)C[C@@H]4C[C@H](O)CC[C@]4(C)[C@H]3C[C@H](O)[C@]12C | -0.337
9 | CC(C=CC1=C(C)CCCC1(C)C)=CC=CC(C)=CCO | 0.89
10 | COc1cc2cc(Oc3ccc4ccc(=O)oc4c3)c(=O)oc2cc1OC(C)=O | 0.744
11 | O=c1cc(-c2ccccc2)oc2cc(O)c(O)c(O)c12 | -0.284
12 | O=c1cc(-c2cccc(O)c2O)oc2ccccc12 | -0.852
13 | COc1ccc2[nH]c(=O)c3c(c2c1)OC(C)(C)C=C3 | -1.14
14 | C=C1CCC(O)C/C1=C\C=C1/CCCC2(C)C1CCC2C(C)/C=C/C(C)C(C)C (stereo not given) | -0.228
15 | O=c1cc(-c2ccc(O)cc2)oc2cc(O)cc(O)c12 | 0.864
16 | CC1C(=O)OC2CC34C5CC(C(C)(C)C)C36C(OC(=O)C6O)OC4(C(=O)O5)C21O (stereo not given) | -0.604
17 | O=C(O)C1=C[C@@H](O)[C@@H](O)[C@H](O)C1 | 0.3
18 | COC(=O)CC[C@@H](C)[C@H]1CC[C@H]2[C@@H]3CC[C@@H]4C[C@H](O)CC[C@]4(C)[C@H]3C[C@H](O)[C@]12C | 0.392
19 | O=C(CCc1ccc(O)cc1)c1c(O)cc(O)cc1O | -0.769
20 | C=C(CO)C1Cc2c(ccc3c(=O)c4c(oc23)COc2cc(OC)c(OC)cc2-4)O1 (stereo not given) | 0.0519
21 | COc1cc2c(cc1OC)-c1c(OC)c(OC)cc3ccnc(c13)C2=O | -0.583
22 | CCC12CCCN3CCc4c(n(c5ccccc45)C(O)(C(=O)OC)C1)C32 (stereo not given) | 0.301
23 | O=c1cc(-c2ccc(O)c(O)c2)oc2cc(OC3OC(CO)C(O)C(O)C3O)cc(O)c12 (stereo not given) | -0.168
24 | COc1ccc2c(c1OC)C(=O)O[C@@H]2[C@H]1c2c(cc3c(c2OC)OCO3)CCN1C | -0.0362

Row | Compound | secreted FVIII-Gluc luciferase Z-score
25 | CN1C(CC(=O)c2ccccc2)CCC[C@H]1C[C@H](O)c1ccccc1 (stereo not given in full) | 0.401
26 | COc1cc(C=O)ccc1O | 0.374
27 | Cc1cc(O)cc(O)c1 | 0.642
28 | NC(Cn1ccc(=O)c(O)c1)C(=O)O (stereo not given) | 0.208
29 | O=C(CCc1ccc(O)cc1)c1c(O)cc(O)cc1O[C@@H]1O[C@H](CO)[C@@H](O)[C@H](O)[C@H]1O | 0.224 and 0.244
30 | O=c1ccn([C@H]2C[C@H](O)[C@@H](CO)O2)c(=O)[nH]1 | 0.515
31 | CC(C)[C@@H]1CC[C@@H](C)C[C@H]1OC(=O)[C@@H](C)O | -0.146
32 | CC(C)c1ccc2c(c1)CCC1C(C)(CN)CCC[C@]21C (stereo not given in full) | 0.04
33 | COc1cccc(-c2oc3ccccc3c(=O)c2O)c1 | 0.776
34 | CO[C@H]1/C=C/O[C@@]2(C)Oc3c(C)c(O)c4c(O)c(c(/C=N/N5CCN(C)CC5)c(O)c4c3C2=O)NC(=O)/C(C)=C\C=C\[C@H](C)[C@H](O)[C@@H](C)[C@@H](O)[C@@H](C)[C@H](OC(C)=O)[C@@H]1C | -0.504
35 | CCC(=O)OCC(=O)[C@@]1(OC(=O)CC)[C@@H](C)C[C@H]2[C@@H]3CCC4=CC(=O)C=C[C@]4(C)[C@@]3(F)[C@@H](O)C[C@@]21C | 3.76
36 | CC(=O)OC1CCC2(C)C(CCC3(C)C2C(=O)C=C2C4CC(C)(C(=O)OCCN5CCCCC5)CCC4(C)CCC23C)C1(C)C (stereo not given) | 0.64
37 | O=C(O)CCCC[C@@H]1SC[C@@H]2NC(=O)N[C@@H]21 | 0.929
38 | CC(=O)Oc1c(C)c(C)c2c(c1C)CCC(C)(CCCC(C)CCCC(C)CCCC(C)C)O2 (stereo not given) | 0.728
39 | N[C@@H](Cc1c[nH]c2ccc(O)cc12)C(=O)O | 0.43
40 | CCOC(=O)C1=C[C@]2(CC)CCCN3CCc4c(n1c1ccccc41)[C@@H]32 | 0.132
41 | O=c1c(O)c(-c2ccc(O)c(O)c2)oc2c(O[C@@H]3O[C@H](CO)[C@@H](O)[C@H](O)[C@H]3O)c(O)cc(O)c12 | 1.19
42 | COC(=O)[C@@H]1C(O)CCC2CN3CCc4c([nH]c5ccccc45)C3CC21 (stereo not given in full) | 0.187
43 | COc1cc([C@@H]2c3cc4c(cc3C(OC3OC5COC(C)OC5C(O)C3O)C3COC(=O)[C@@H]32)OCO4)cc(OC)c1O (stereo not given in full) | -6.37
44 | Cc1cc2ccc(=O)oc2cc1OC[C@@H](O)C(C)(C)O | -0.00524
45 | Cn1ccc(O)c(C#N)c1=O | 0.00283
46 | C[C@H](CCC(=O)O)[C@H]1CC[C@H]2[C@@H]3[C@H](O)C[C@@H]4C[C@H](O)CC[C@]4(C)[C@H]3CC[C@]12C | 0.787
47 | O=C(O)c1cc(=O)c2ccccc2[nH]1 | 0.496
48 | CC(C)=CCC[C@H](C)CCO | 0.0595

Row | Compound | secreted FVIII-Gluc luciferase Z-score
49 | C=C(CO)C1Cc2c(ccc3c2OC2COc4cc(OC)c(OC)cc4C2C3=O)O1 (stereo not given) | -1.91
50 | COc1ccc2c(c1OC)C(=O)O[C@H]2[C@H]1c2c(cc3c(c2OC)OCO3)CCN1C | 0.932
51 | COc1cc2ccc(=O)oc2cc1O | 0.0462
52 | O=C(N[C@H](CO)[C@H](O)c1ccc([N+](=O)[O-])cc1)C(Cl)Cl | 0.907
53 | CC(=O)[C@H]1CC[C@H]2[C@@H]3CCC4=CC(=O)CC[C@]4(C)[C@H]3CC[C@]12C | 0.00749
54 | O=C1c2c(O)cc(O)cc2OC(c2ccc(O)c(O)c2)C1O (stereo not given) | -0.135
55 | Cn1c(=O)c2c(ncn2C)n(C)c1=O | -0.0716
56 | COc1ccc2oc(-c3ccccc3)c(OC)c(=O)c2c1 | 0.232
57 | O=C1c2ccccc2C(=O)c2c1ccc(O)c2O | 0.508
58 | COc1ccc(C2OCC3(COC(C)=O)C(C)C=C(C)C2C3C)cc1 (stereo not given) | -1.63
59 | COc1ccc2c(c1OC)C(Cc1ccccc1)N1CCc3cc4c(cc3C1C2)OCO4 (stereo not given) | 0.496
60 | CC1=CC(=O)CC(C)(C)C1(O)/C=C/C(C)=C\C(=O)O (stereo not given) | 0.388
61 | CC(C)CCCC(C)C1CCC2C3CC=C4CC(O)CCC4(C)C3CCC12C (stereo not given) | 0.231
62 | c1coc(CNc2ncnc3nc[nH]c23)c1 | 0.193
63 | COc1ccccc1-c1oc2ccccc2c(=O)c1OC | 1.49
64 | C[C@@H]1O[C@@H](O[C@H]2[C@H](Oc3cc(O)c4c(c3)O[C@H](c3ccc(O)cc3)CC4=O)O[C@H](CO)[C@@H](O)[C@@H]2O)[C@H](O)[C@H](O)[C@H]1O | 1.39
65 | Cc1cc(O)c2c(c1)C(=O)c1cccc(O)c1C2=O | 0.974
66 | C[S+]([O-])CCC(N)C(=O)O (stereo not given) | 1.1
67 | Cc1cc(=O)cc2oc3cc(N)c(-c4c(C)cc(O)cc4O)c(C)c3nc1-2 | -0.31
68 | CC(=O)c1c(O)c(C)c(O)c2c1OC1=CC(=O)C(C(C)=O)C(=O)[C@@]12C (stereo not given in full) | -5.07
69 | CC1CCC2[C@](C)(CO)C(O)CC[C@]2(C)C12CCC(CO)(CCO)O2 (stereo not given in full) | 0.9
70 | O=c1cc(-c2ccccc2O)oc2c1ccc1ccccc12 | 0.301
71 | NCCC(=O)N[C@@H](Cc1cnc[nH]1)C(=O)O | -1.31
72 | COc1ccc2c(=O)c(-c3ccccc3)coc2c1 | 1.15

Row | Compound | secreted FVIII-Gluc luciferase Z-score
73 | COc1ccc(C(=O)C2C3C4COC(O4)C(=O)C3C3C=Cc4ccccc4N32)c(OC)c1 (stereo not given) | -0.809
74 | O=c1oc2c(O)c(O)cc3c(=O)oc4c(O)c(O)cc1c4c23 | 0.53
75 | O=c1cc(-c2ccccc2O)oc2c(O)c(O)ccc12 | 0.356
76 | CC(C)CC(NC(=O)C(NC(=O)NC(Cc1ccccc1)C(=O)O)C1CCN=C(N)N1)C(=O)NC(C=O)Cc1ccccc1 (stereo not given) | 0.979
77 | COc1cc(O)c2c(=O)cc(-c3ccccc3)oc2c1 | 1.12
78 | O=c1c(-c2ccc(O[C@@H]3O[C@H](CO)[C@@H](O)[C@H](O)[C@H]3O)cc2)coc2cc(O)cc(O)c12 | 0.683
79 | COc1c(-c2ccc(O)c(O)c2)oc2cc(O)cc(O)c2c1=O | -0.415
80 | O=C(O)CNC(=O)c1ccccc1 | 1.07
81 | O=C(O)c1cc(O)c2c(c1)C(=O)c1cccc(O)c1C2=O | 0.381
82 | CC1(C)[C@@H]2CC[C@@]1(C)C(=O)C2 | 0.363
83 | COc1cc(=O)n(C)c2c(OCC(O)C(C)(C)O)cccc12 (stereo not given) | -1.05
84 | CC(=O)O[C@H]1C(=O)[C@@]2(C)C([C@H](OC(=O)c3ccccc3)[C@]3(O)C[C@H](OC(=O)[C@@H](O)[C@@H](NC(=O)c4ccccc4)c4ccccc4)C(C)=C1C3(C)C)[C@]1(OC(C)=O)CO[C@@H]1C[C@@H]2O (stereo not given in full) | -3.56
85 | CN1C(=O)CC[C@H]1c1cccnc1 | -0.0585
86 | COc1ccc2c(c1)[C@@]1(C)CCC[C@](C)(CO)C1CC2 (stereo not given in full) | 0.437
87 | C=C1CCC(O)C/C1=C\C=C1/CCCC2(C)C1CCC2C(C)CCCC(C)C (stereo not given) | -1.24
88 | COc1cc2c(C=O)c3c4c(cc(OC)c(OC)c4c2cc1OC)CCN3C | 0.315
89 | COc1ccc2c(=O)cc(-c3ccccc3)oc2c1O | 0.609
90 | C/C(=C\COc1cc(=O)[nH]c2ccccc12)CCC(O)C(C)(C)O (stereo not given) | -0.128
91 | O=C(O)/C=C/c1ccc(O)c(O)c1 | -0.126
92 | CC1(C)CCC[C@@]2(C)C1CCC1(C)OC(=O)CC12 (stereo not given in full) | 0.281
93 | COc1cc(/C=C/C(=O)CC(=O)/C=C/c2ccc(O)c(OC)c2)ccc1O | 0.567
94 | C1CCN2CC3CC(CN4CCCC[C@H]34)C2C1 (stereo not given in full) | 1.22
95 | CN(C)[C@@H]1C(=O)C(C(=O)NCN2CCCC2)=C(O)[C@@]2(O)C(=O)C3=C(O)c4c(O)cccc4[C@@](C)(O)[C@H]3C[C@@H]12 | 0.407
